Measurements taken from the supplement of paper PMC11732987, “Enantioselective OTUD7B fragment discovery through chemoproteomics screening and high-throughput optimisation” (Communications Chemistry, 2025).

What was measured:
Assay in all cases: log2 ratio of Biotin-Ahx-Ub-VS probe labelling (fragment/DMSO); higher = less target engagement (more negative = stronger competition), active = hit call of the paper (q ≤ 0.05, log2 ratio ≤ -1)
Details in all cases: compound concentration: 200 uM; treatment time: 3 h
USP9X = USP9X (UniProt Q93008)
Chain of USP9X (Q93008 whole entry, the tested form may be a part): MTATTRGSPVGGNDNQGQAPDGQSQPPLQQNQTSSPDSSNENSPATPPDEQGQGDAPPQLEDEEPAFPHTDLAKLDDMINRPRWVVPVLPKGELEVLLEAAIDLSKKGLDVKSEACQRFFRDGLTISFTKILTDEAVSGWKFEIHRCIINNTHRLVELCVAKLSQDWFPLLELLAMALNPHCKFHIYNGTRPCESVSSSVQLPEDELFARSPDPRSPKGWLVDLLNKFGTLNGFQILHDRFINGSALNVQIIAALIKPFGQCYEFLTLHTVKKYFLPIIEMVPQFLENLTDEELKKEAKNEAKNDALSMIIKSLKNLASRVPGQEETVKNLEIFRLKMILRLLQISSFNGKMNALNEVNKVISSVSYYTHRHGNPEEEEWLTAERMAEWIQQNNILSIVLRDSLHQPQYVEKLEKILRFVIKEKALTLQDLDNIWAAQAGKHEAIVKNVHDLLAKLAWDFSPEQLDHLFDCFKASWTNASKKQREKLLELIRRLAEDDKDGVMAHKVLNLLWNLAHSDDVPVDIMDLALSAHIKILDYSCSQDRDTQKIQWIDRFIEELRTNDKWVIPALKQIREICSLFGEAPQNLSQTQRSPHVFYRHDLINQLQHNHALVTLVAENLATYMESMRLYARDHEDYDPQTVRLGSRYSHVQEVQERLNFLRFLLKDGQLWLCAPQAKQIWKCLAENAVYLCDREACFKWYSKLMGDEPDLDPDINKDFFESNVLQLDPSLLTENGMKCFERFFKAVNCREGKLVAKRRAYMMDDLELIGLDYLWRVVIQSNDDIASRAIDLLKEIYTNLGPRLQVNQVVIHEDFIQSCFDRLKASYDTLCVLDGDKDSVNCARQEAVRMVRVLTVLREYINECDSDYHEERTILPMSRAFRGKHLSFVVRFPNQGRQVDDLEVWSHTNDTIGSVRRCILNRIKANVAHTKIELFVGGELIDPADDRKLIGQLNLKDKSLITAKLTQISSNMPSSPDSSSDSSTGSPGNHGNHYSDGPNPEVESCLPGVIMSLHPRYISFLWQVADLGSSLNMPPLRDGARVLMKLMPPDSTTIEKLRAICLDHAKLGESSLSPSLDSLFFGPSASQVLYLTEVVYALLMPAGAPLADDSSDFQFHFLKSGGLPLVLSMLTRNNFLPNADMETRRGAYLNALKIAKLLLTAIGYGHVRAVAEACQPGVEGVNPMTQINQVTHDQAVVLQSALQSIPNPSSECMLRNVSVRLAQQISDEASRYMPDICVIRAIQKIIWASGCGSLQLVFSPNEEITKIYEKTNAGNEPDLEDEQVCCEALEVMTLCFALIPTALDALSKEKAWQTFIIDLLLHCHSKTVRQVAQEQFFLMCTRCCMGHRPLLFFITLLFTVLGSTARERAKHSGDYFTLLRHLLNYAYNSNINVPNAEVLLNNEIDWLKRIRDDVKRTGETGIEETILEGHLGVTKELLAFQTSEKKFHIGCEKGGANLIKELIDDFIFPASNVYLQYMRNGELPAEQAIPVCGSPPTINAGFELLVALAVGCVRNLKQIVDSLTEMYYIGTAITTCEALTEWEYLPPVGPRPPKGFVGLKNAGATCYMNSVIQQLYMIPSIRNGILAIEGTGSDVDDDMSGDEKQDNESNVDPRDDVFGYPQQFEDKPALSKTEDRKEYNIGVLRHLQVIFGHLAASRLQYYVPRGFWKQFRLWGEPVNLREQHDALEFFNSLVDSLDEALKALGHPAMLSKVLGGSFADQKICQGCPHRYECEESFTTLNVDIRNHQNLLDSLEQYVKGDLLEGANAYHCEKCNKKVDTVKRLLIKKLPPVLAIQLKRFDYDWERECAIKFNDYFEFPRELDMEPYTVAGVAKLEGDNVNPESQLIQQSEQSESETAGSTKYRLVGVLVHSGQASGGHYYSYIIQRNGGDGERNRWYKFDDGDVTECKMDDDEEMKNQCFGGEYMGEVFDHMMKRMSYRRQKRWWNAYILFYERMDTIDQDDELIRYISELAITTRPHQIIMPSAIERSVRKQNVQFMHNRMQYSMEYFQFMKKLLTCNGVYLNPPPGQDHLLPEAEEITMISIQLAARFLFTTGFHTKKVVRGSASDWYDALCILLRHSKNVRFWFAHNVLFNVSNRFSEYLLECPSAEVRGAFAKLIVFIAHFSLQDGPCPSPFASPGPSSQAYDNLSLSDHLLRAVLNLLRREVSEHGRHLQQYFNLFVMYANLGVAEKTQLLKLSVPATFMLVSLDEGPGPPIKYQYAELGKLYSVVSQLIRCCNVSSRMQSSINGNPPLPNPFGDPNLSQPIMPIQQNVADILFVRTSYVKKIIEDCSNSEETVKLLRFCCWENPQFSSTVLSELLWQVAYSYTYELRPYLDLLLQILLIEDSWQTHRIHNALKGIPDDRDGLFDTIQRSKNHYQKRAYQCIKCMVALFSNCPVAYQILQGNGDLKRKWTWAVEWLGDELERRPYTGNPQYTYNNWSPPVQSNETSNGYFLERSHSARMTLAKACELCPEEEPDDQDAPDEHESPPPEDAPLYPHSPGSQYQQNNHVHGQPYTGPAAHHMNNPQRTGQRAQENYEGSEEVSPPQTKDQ
How it was run: (§1)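 HEK293T lysate (495 µg per sample, in Tris/CHAPS/IGEPAL buffer with protease inhibitors) was treated in triplicate with fragment at 200 µM or with DMSO for 3 h. It was then treated with Biotin-Ahx-Ub-VS (0.5 µM final) for 1 h. Labelled DUBs were NeutrAvidin-enriched, digested with LysC and trypsin, and run by diaPASEF LC-MS/MS. Spectronaut label-free quantities were global-median-normalised. Values are average log2 ratios fragment/DMSO by unpaired t-test, using proteins with ≥2 unique peptides.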

UniProt O00487 = biological target: UniProt O00487
Chain of UniProt O00487 (O00487 whole entry): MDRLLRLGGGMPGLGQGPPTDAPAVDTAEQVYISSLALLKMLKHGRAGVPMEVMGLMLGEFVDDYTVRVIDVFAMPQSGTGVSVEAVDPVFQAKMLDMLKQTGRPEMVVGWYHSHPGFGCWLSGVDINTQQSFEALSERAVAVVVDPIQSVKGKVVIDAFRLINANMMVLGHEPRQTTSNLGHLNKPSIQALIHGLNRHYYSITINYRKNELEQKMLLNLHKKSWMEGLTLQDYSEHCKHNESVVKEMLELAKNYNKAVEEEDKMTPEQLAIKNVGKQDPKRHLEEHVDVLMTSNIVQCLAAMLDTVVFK
How it was run: as §1

UniProt O00507 = biological target: UniProt O00507
How it was run: as §1

UniProt P51784 = biological target: UniProt P51784
Chain of UniProt P51784 (P51784 whole entry): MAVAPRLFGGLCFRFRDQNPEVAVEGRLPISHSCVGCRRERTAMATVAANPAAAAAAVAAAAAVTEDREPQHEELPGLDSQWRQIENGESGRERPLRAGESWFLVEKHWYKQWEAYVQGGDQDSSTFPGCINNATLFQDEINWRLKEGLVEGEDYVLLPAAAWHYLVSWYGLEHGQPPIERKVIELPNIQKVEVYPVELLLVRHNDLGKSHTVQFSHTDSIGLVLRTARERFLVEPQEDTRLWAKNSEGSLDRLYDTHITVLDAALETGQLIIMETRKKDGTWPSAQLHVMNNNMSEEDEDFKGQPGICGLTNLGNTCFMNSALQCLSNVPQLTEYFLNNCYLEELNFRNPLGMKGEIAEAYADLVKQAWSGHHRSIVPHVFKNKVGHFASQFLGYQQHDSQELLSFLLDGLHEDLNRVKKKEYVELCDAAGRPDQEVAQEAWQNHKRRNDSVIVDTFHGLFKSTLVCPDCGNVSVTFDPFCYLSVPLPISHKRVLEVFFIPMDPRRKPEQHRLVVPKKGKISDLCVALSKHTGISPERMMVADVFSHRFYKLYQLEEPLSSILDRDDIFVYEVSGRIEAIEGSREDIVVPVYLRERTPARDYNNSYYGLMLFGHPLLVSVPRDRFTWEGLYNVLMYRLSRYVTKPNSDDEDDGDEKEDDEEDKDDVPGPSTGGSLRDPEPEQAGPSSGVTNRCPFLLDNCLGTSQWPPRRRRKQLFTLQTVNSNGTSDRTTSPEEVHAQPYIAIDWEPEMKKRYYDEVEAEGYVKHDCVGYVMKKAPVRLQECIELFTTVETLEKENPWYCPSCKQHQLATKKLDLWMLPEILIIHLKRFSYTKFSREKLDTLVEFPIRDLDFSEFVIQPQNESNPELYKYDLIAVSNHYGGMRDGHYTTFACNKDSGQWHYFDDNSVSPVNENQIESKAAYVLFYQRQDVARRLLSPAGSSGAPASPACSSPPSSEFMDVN
How it was run: as §1

UniProt Q5T2D3 = biological target: T1, UniProt Q5T2D3
T1 sequence (whole entry): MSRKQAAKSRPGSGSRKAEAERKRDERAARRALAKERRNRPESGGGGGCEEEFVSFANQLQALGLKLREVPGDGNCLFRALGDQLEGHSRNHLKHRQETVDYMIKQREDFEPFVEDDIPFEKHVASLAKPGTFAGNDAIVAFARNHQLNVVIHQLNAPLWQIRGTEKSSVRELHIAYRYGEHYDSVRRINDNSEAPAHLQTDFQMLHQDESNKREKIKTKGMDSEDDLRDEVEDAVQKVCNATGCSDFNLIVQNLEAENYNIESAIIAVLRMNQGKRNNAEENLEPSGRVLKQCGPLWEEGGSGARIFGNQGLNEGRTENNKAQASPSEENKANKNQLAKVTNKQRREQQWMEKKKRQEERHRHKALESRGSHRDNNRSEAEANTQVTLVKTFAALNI
How it was run: as §1

UniProt Q8TE49 = biological target: T2, UniProt Q8TE49
T2 sequence (whole entry): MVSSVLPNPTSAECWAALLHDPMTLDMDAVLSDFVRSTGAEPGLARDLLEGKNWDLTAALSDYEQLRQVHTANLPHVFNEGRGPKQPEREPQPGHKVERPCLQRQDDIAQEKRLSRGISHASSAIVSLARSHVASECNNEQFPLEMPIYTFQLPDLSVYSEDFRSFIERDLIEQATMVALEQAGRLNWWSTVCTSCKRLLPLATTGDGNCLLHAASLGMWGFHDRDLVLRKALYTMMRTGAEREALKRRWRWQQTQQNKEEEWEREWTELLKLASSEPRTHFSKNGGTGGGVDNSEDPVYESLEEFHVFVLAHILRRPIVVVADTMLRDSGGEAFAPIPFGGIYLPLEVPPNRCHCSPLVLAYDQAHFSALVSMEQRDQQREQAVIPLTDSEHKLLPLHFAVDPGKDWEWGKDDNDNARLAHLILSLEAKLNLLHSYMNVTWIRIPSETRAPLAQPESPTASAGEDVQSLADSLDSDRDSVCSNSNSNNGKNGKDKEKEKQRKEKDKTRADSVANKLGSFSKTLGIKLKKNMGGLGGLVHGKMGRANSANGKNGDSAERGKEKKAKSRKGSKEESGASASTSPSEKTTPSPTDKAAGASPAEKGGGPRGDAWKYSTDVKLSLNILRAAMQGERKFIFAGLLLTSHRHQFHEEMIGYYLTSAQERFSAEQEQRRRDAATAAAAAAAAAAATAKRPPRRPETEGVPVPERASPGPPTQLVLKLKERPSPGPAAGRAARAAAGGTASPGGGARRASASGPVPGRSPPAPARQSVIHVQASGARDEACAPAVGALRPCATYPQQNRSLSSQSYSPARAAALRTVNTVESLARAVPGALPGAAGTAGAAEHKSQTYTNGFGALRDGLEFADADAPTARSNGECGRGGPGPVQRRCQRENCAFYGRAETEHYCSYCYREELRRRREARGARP
How it was run: as §1

UniProt Q9P2H5 = biological target: T3, UniProt Q9P2H5
T3 sequence (whole entry): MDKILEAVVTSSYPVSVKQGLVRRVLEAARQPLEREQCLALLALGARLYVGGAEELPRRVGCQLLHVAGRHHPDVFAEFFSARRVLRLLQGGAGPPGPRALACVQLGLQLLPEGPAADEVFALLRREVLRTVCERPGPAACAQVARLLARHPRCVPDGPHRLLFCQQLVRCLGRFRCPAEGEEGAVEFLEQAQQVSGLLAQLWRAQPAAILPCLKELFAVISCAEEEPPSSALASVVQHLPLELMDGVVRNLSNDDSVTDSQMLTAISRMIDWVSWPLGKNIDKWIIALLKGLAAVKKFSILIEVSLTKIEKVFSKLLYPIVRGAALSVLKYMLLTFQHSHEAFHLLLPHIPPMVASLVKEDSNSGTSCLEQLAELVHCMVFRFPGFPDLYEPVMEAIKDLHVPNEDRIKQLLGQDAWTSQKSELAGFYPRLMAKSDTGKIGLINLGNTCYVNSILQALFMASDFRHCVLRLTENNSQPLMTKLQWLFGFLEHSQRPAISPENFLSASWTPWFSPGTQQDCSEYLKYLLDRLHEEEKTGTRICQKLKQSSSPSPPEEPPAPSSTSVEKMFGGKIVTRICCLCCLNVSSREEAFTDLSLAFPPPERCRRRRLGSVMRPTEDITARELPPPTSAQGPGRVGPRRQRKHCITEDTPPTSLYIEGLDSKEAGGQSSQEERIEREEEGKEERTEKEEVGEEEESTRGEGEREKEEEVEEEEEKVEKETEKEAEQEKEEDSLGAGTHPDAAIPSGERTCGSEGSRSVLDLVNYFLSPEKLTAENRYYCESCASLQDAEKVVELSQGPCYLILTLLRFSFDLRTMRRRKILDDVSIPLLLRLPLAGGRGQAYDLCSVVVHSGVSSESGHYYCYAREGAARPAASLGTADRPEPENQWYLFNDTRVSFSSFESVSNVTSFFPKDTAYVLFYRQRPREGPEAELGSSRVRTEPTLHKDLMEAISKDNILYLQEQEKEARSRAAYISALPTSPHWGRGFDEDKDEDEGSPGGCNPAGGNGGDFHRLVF
How it was run: as §1

UniProt Q9UGI0 = biological target: T4, UniProt Q9UGI0
T4 sequence (whole entry): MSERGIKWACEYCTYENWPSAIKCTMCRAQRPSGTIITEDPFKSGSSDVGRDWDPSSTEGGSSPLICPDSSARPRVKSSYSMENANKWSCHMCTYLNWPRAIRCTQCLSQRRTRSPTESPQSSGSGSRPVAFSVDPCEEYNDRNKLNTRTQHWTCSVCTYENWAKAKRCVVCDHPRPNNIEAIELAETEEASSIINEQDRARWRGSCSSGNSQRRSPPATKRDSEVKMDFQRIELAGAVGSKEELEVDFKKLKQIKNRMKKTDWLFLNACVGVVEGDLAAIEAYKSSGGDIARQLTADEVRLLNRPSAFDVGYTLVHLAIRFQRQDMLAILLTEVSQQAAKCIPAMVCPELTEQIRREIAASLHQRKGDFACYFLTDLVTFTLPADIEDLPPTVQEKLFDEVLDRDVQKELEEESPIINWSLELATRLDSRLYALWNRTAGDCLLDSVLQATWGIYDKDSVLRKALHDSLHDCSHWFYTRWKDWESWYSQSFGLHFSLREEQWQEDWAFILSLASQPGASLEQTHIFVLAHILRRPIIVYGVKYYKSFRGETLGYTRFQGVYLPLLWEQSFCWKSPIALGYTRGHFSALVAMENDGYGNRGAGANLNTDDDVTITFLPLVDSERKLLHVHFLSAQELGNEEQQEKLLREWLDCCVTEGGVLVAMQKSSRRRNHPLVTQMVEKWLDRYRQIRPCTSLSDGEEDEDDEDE
How it was run: as §1

YOD1 = biological target: T5, YOD1 (UniProt Q5VVQ6)
T5 sequence (whole entry): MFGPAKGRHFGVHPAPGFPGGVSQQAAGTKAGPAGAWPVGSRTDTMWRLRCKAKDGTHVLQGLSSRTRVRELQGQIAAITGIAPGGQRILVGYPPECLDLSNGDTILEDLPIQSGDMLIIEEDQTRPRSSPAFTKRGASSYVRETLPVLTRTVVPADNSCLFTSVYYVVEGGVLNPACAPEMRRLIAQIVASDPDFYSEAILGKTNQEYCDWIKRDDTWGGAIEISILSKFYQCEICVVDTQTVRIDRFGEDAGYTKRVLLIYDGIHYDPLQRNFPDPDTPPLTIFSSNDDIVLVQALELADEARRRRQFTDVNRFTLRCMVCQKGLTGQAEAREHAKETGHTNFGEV
How it was run: as §1

Measured: log2 ratio of Biotin-Ahx-Ub-VS probe labelling

CCN1C(=O)C2CN(C(=O)CCl)CCN2C1=O (centres undefined)
inactive: USP9X -0.106 | UniProt O00487 0.00662 | UniProt O00507 0.428 | UniProt P51784 0.0433 | UniProt Q5T2D3 -0.0669 | UniProt Q8TE49 -0.958 | UniProt Q9P2H5 -0.223 | UniProt Q9UGI0 0.112 | YOD1 0.177
